Measurements as given in paper PMC5540273 (PLoS ONE, 2017).

Tested on: RIPK2
Settings: concentration: 1 μM, replicates: in singlicate; n = 1
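Further: KINOMEscan kinase panel screen.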

Compound	%Inh
COc1cc(Nc2nccc(N3CCC(NC(=O)Nc4cccc(C(C)=O)c4)C3)n2)cc(OC)c1OC (stereo not shown) [GSK1379753]	22%
CCn1c(-c2nonc2N)nc2c(C#CC(C)(C)O)ncc(OCCCCN)c21.O=C(O)C(F)(F)F.O=C(O)C(F)(F)F [GSK507274]	18%
COc1cc(Nc2nccc(-c3c(-c4cccc(NC(=O)c5c(F)cccc5F)c4)nn4ncccc34)n2)cc(OC)c1OC [GSK327238]	99.4%
O=C(Nc1n[nH]c2nc(-c3ccc(O)cc3)ccc12)C1CC1 [SB-710363]	0%
O=c1[nH]cc(-c2ccc(N3CCOCC3)cc2)c2sc(-c3cn[nH]c3)cc12 [GSK2276055]	0%
O=C(Nc1cccc(-c2nn3ccccc3c2-c2ccnc(Nc3cccc(F)c3)n2)c1)c1c(F)ccc(F)c1Cl [GSK357952]	35%
CC(C)c1nc(-c2cccc(NS(=O)(=O)c3c(F)cccc3F)c2F)c(-c2ccnc(Nc3ccc(N4CCOCC4)nc3)n2)s1 [GSK2008607]	96.3%
CC(=O)N1CCN(c2ccc(Nc3nccc(-c4sc(C(C)C)nc4-c4cccc(NS(=O)(=O)c5cccc(Cl)c5)c4)n3)cn2)CC1 [GSK1660437]	93.2%
O=C(Nc1cccc(-c2nn3ncccc3c2-c2ccnc(Nc3ccccc3)n2)c1)c1c(F)cccc1F [GSK198271]	94.8%
Cl.c1ccc(-c2ccc3c(Nc4ccc5[nH]ncc5c4)ccnc3c2)nc1 [GW440137]	75%
Cn1cc(-c2[nH]c3cc(NC(=O)[C@H](N)C4CCCCC4)cc4c3c2C=NNC4=O)cn1	2%
CNC(=O)c1ccccc1Nc1nc(Nc2ccc(N3CCOCC3)cc2)ncc1Cl.Cl [GSK1576028]	35%
c1ccc(-c2cnc3nccnn23)cc1 [AH20685]	0%
CN(C)S(=O)(=O)c1cc(-c2ccc3nccc(-c4cccc(S(N)(=O)=O)c4)c3c2)cnc1N [GSK1669921]	8%
COc1cccc(NC(=O)NC2CCN(c3ccnc(Nc4cc(OC)c(OC)c(OC)c4)n3)C2)c1 (stereo not shown) [GSK1379763]	29%
C[C@@H](Oc1cc(-n2cnc3cc(-c4ccnc(NCCS(C)(=O)=O)c4)ccc32)sc1C(N)=O)c1ccccc1Cl [GSK907232]	14%
Fc1ccc(-c2ncn(C3CCNCC3)c2-c2ccnc(Oc3ccc(-c4ccccc4)cc3)n2)cc1 [SB-245391]	70%
COc1cccc(C(=O)Nc2cccc(Oc3ccc4nc(NC(=O)C5CC5)cn4n3)c2)c1	50%
Nc1ncc(-c2cccnc2)c2scc(-c3ccc4c(c3)CCN4C(=O)Cc3ccccc3)c12 [GSK683281]	82%

Compound	%Inh
Cc1occc1-c1ncc(OC[C@@H](N)Cc2c[nH]c3ccccc23)cc1-c1ccc2[nH]nc(C)c2c1.O=C(O)C(F)(F)F [GSK682037]	12%
Nc1n[nH]c2cnc(-c3ccccc3)cc12 [SB-642124]	29%
Cc1ccc(S(=O)(=O)Nc2ccc(Nc3nccc(Nc4cccc5[nH]ncc45)n3)cc2)cc1 [GSK581271]	69%
c1ccc(-c2n[nH]cc2Nc2ccnc3ccccc23)nc1 [GW694077]	11%
COc1ccc(Nc2nccc(NCCNC(=O)c3cc4ccccc4s3)n2)cc1 [GSK1379896]	12%
Cc1ccc(F)c(C(=O)Nc2cccc(-c3nn4ccccc4c3-c3ccnc(Nc4cccc(F)c4)n3)c2)c1F [GSK361061]	61%
CC(C)(C)c1ccc2nccc(Nc3cccc(O)c3)c2c1 [GW856795]	34%
COc1cc(Nc2ncc3c(C)nc(-c4cc5ccccc5[nH]4)n3n2)cc(OC)c1OC [GW869516]	6%
COC(=O)Nc1nc2ccc(Oc3ccc(NC(=O)Nc4cc(C(F)(F)F)ccc4F)cc3)cc2n1C.Cl [GW692089]	29%
CCCCc1nn2ncccc2c1-c1ccnc(Nc2ccc(N3CCN(C)CC3)cc2)n1 [GW684941]	74%
O=C(O)C(F)(F)F.O=C(O)C(F)(F)F.O=c1[nH]ccc2nc(N[C@@H]3CCCNC3)nc(Nc3ccc(S(=O)(=O)N4CCOCC4)cc3)c12 [GSK2177277]	0%
Cl.Cl.NCC(C(=O)Nc1cc(Br)c(-c2ccnc3[nH]ccc23)s1)c1ccccc1 (stereo not shown) [GSK1269851]	0%
COc1ccc(-c2coc3ccc(-c4nnc(SCc5ccc(OC)c(C(F)(F)F)c5)o4)cc23)cc1	17%
COc1cccc(-c2ccc3c(NC(=O)C4CC4)n[nH]c3n2)c1 [SB-710903]	15%
Oc1cc(Nc2ccnc3cc(I)ccc23)ccc1F [GW552771]	50%
COc1cc2c(cc1OCCN1CCNCC1)ncc1c3ccc(C#N)cc3[nH]c21	16%
CCS(=O)(=O)c1ccc(OC)c(Nc2nccc(-c3c(-c4cccc(NC(=O)c5c(F)cccc5F)c4)nn4ncccc34)n2)c1 [GSK326180]	83%
Cc1cccc(Nc2nc(N[C@H]3CCNC3)ncc2C(N)=O)c1.Cl [GSK2197149]	0%
